Out of some 52,000 compounds screened, about 4,300 (8.3%) were called active. The entries come from a sample that favours actives as a whole. Unmarked numbers belong to inactive results. No stated cut-off is given here; in the data, active means survival mostly below about 52% (no sharp cut-off); inactive means mostly above about 56%.

The experiment relates to DeltatarO mutant. Nature of the experiment: S. aureus survival, RN4220 and DeltatarO strains – OD600, teichoic acid synthesis inhibitors, primary screen (AID 463173). The conditions noted are these: S. aureus RN4220 wild type/DeltatarO growth, OD600, 18 h, active compounds read low, screened at 18.75 µg/mL (by protocol).
As to `Cc1ccc2oc(C(=O)Nc3ccc(S(=O)(=O)N4CCCC(C)C4)cc3)cc(=O)c2c1` (stereo not given), the survival is 69%.

Turning to `Cc1ccc(Cl)cc1-n1c(=O)c2sc3ccccc3c2n(CC(=O)NC2CCCCC2)c1=O`, the survival was 77%.

Turning to `COc1ccccc1CNC(=O)C1CCN(S(=O)(=O)c2ccc3[nH]c(=O)ccc3c2)CC1`, the survival was 102%.

With `CNS(=O)(=O)c1cc(-c2nnc(Nc3cc(C)ccc3C)c3ccccc23)ccc1C`, the survival is 69%.

As for `Cc1ccc2onc(CC(=O)N3CCN(c4ccc(F)cc4)CC3)c2c1`, the survival is 41% (active).

With `CCOc1ccc(-n2c(SCC(=O)NCc3ccco3)nc3c([nH]c4ccccc43)c2=O)cc1`, the survival was 37% (active).

On to `CCC(C(=O)Nc1cc(C)ccc1OC)n1nnc(C(=O)OC)c1C(=O)OC` (stereo not given), for which the survival is 94%.

As to `COc1ccc(NC(=O)CSCc2cc(=O)c3cc(C)ccc3[nH]2)cc1`, the survival is 68%.

For `NC(=O)c1cc2ccc(O)cc2oc1=O`, the survival is 74%.

`Cc1ccc(CSc2oc(-c3cccs3)nc2S(=O)(=O)c2ccc(C)cc2)cc1`: the survival is 135%.

With `O=C(c1cccn2c(=O)c3cc(Cl)ccc3nc12)N1CCN(c2ccccc2F)CC1`, the survival is 76%.

Turning to `COc1ccc(-c2cc(-c3ccc(C)cc3)nc3c2COc2ccccc2-3)cc1`, the survival was 72%.

On to `CCCN(C(=O)Cn1c(=O)oc2cc(Cl)ccc21)c1ccc(C(C)C)cc1`, for which the survival is 15% (active).

In the case of `COc1ccc(CNC(=O)CCS(=O)(=O)c2ccc3c(c2)CC(C)N3C(=O)C2CC2)cc1` (stereo not given), the survival was 95%.

On to `COC(=O)c1ccccc1NC(=O)Cn1nc(C(F)(F)F)c2c1CCCC2`, for which the survival was 5% (active).

Consider `Cc1c(Cl)cccc1-n1c(CCC(=O)O)ccc1-c1cccs1`, for which the survival is 35% (active).

As for `COc1cccc(CN(C(=O)c2oc3ccccc3c2C)C2CCS(=O)(=O)C2)c1` (stereo not given), the survival is 69%.

With `Cc1cccc(NC(=O)CS(=O)(=O)c2nc(-c3ccccc3)cn2-c2cccc(Cl)c2)c1C`, the survival was 63%.

As to `Cn1c(=O)c2c(nc(SCC(=O)Nc3ccccc3)n2Cc2ccccc2F)n(C)c1=O`, the survival is 43% (active).

Take `CCOC(=O)c1cnc2ccc(Cl)cc2c1Nc1ccc(OCC)cc1`: the survival was -5% (active).

For `COc1ccccc1Nc1nc(-c2ccccc2F)nc2ccccc12`, the survival was 73%.

In the case of `Cc1ccc(CNC(=O)CSc2nc3ccsc3c(=O)n2-c2ccc(C(=O)O)cc2)cc1`, the survival is 95%.

Regarding `Cn1c(=O)c2c(ncn2CC(=O)Nc2cccc(C(F)(F)F)c2)n(C)c1=O`, the survival was 71%.

Turning to `O=C(NCc1ccco1)c1ccc2c(c1)N(Cc1cccc(Cl)c1)C(=O)c1ccccc1S2(=O)=O`, the survival is 46% (active).

Take `OCc1nc2ccccc2n1Cc1ccccc1Cl`: the survival is 74%.

For `O=C(NCc1ccccc1)c1cccc(Nc2nc3ccccc3n3nnnc23)c1`, the survival was 71%.

With `COc1ccc(NC(=O)Cn2c(=O)n(-c3ccc(CC(=O)NCC4CCCO4)cc3)c(=O)c3ccccc32)c(OC)c1` (stereo not given), the survival is 102%.

Consider `COc1cc(NC(=O)CCCN2C(=O)CCn3nc(-c4cn(C)c5ccccc45)cc32)cc(OC)c1`, for which the survival was 126%.

As for `CCC1CCCCN1CC(=O)Nc1cc(C)c2c(=O)oc3ccccc3c2n1` (stereo not given), the survival is 98%.

`N#C/C(=C\Nc1ccccc1O)c1nc2ccccc2o1`: the survival was 1% (active).

For `CCc1ccc(S(=O)(=O)Nc2ccc3oc(C)c(C(=O)OCCOC)c3c2)cc1`, the survival is 32% (active).

On to `Cc1ccc(C2=Nc3ccccc3N(CC(=O)NCc3ccc(Cl)cc3)C(=O)C2)cc1C`, for which the survival is 55%.

For `COc1ccc(N2CCN(c3ncnc4c3nc3n4CCCCC3)CC2)cc1`, the survival was 100%.

Regarding `Cc1cccc(NC(=O)Cn2nnc(C(=O)Nc3ccccc3Br)c2N)c1C`, the survival is 8% (active).

Consider `C=C(C)c1cccc(C(C)(C)NC(=O)NC2CC(C)(C)NC(C)(C)C2)c1`, for which the survival is 107%.

For the molecule `Clc1ccc(Nc2c(-c3ccccc3Cl)nc3ccc(Cl)cn23)cc1`, the survival is 45%.

As for `COc1ccc(CSc2nc3ccncc3n2CC(=O)Nc2ccc(C)c(F)c2)cc1`, the survival is 85%.

With `Cc1ccc(CNC(=O)CCCc2nnc3n(CC(C)C)c(=O)c4sccc4n23)cc1`, the survival was 101%.

In the case of `CCOc1ccc(C(=O)Nc2cc(-c3nc4ccccc4s3)ccc2OC)cc1`, the survival is 187%.

On to `Cc1ccc(-c2onc(C)c2C)cc1S(=O)(=O)NCc1ccco1`, for which the survival was 87%.

Turning to `CCC(CC)c1nc2ccccc2c(=O)[nH]1`, the survival is 98%.

Take `CCn1c(SCC(=O)Nc2ccc(C)c(C)c2)nnc1-c1nonc1NC(C)=O`: the survival was 110%.

Turning to `CCOC(=O)c1cccnc1SCC(=O)Nc1ccc(C)cc1C`, the survival is 79%.

With `CCOC(=O)c1sc(N/C=C(\C#N)c2nc3cc(Cl)ccc3o2)c(C#N)c1C`, the survival was 81%.

For `COc1ccc(-c2cc(C(=O)OCC(=O)c3cccc(OC)c3)c3cccc(Cl)c3n2)cc1`, the survival is 74%.

For `COC(=O)c1ccccc1NC(=O)CCC(=O)N1CCOc2ccccc21`, the survival was 65%.

Take `Cc1cccc(-c2noc(-c3cccnc3NCc3ccc(Cl)cc3)n2)c1`: the survival is 73%.

For `CCOc1ccc(C(=O)NCCn2cc(SCC(=O)Nc3ccccc3)c3ccccc32)cc1`, the survival is 71%.

In the case of `CCSC(=C(C#N)C#N)c1cc2c([nH]1)CCCC2`, the survival was 45% (active).

In the case of `Cc1ccc(-c2nnc(Nc3ccc(O)cc3)c3ccccc23)cc1S(=O)(=O)N1CCOCC1`, the survival was 65%.

As to `COc1ccc(CCNC(=O)c2ccc3c(c2)N(Cc2cccc(Cl)c2)C(=O)c2ccccc2S3=O)cc1OC` (stereo not given), the survival is 94%.

As for `Cc1ccc(NC(=O)CCNS(=O)(=O)c2ccc3c(c2)CCN3C(=O)C2CC2)c(Cl)c1`, the survival is 83%.

As for `O=C(CNC(=O)c1ccc(Cl)cc1)OCc1cc(=O)n2ccsc2n1`, the survival is 72%.

For `Cc1ccc2nc(-c3ccncc3)c(Nc3ccc(C(C)C)cc3)n2c1`, the survival is 75%.

In the case of `CCOC(=O)c1cc(C)n(CC2CCC(C(=O)Nc3ccccc3OC)CC2)c1C` (stereo not given), the survival is 107%.

On to `Cc1ccc(NC(=O)CC(C)S(=O)(=O)c2ccc3c(c2)NC(=O)CO3)cc1C` (stereo not given), for which the survival was 85%.

For `COCCCNC(=O)c1ccc2nc(Cc3ccc(OC)cc3)oc2c1`, the survival is 69%.

With `COC(=O)c1ccccc1NC(=O)CN(c1ccc(Cl)cc1)S(=O)(=O)c1ccc(OC)cc1`, the survival was 72%.

In the case of `CN(CC(=O)NCc1ccccc1Cl)S(=O)(=O)c1ccc2c(c1)c(=O)n(C)c(=O)n2C`, the survival is 130%.

Turning to `CS(=O)(=O)N1CCSC1c1ccc(Cl)cc1Cl` (stereo not given), the survival is 109%.

With `COc1cccc(N2CCN(C(=O)c3cnc4c(-c5ccc(F)cc5)c(C)nn4c3C)CC2)c1`, the survival was -5% (active).

Turning to `COc1cc(S(=O)(=O)NCCc2c(C)[nH]c3ccccc23)c(C)cc1C`, the survival is 56%.

Turning to `CCn1c(=O)n(CC)c2cc(N3CCCC3)c(NC(=O)Nc3cc(C)cc(C)c3)cc21`, the survival is 91%.

As for `O=C(c1ccc(F)cc1)N1CCC(c2nc3ccccc3o2)CC1`, the survival is 83%.

With `COC(=O)CN1C(=O)CSc2ccc(S(=O)(=O)Nc3c(C)cc(C)cc3C)cc21`, the survival is 101%.

Take `Cc1cc(N2CCN(C)CC2)nc2ccc(NC(=O)Nc3ccc(F)cc3F)cc12`: the survival was 73%.

Regarding `Cc1ccc(-n2ncc3c(NCC(C)C)ncnc32)c(C)c1`, the survival was 37% (active).

Turning to `CC(=O)c1cccc(NS(=O)(=O)c2cc3c(cc2C)N(C(C)=O)CCO3)c1`, the survival is 95%.

As to `Cc1ccccc1CN1CCc2nc(N3CCN(c4ncccn4)CC3)ncc2C1`, the survival is 88%.

Turning to `CC(C)(C)c1ccc(OCCOCCn2c(-c3ccc(Cl)cc3)nc3ccccc3c2=O)cc1`, the survival is 115%.

Regarding `COc1ccc2c(c1)c1c(c(=O)n(CCc3ccccc3)c(=O)n1Cc1cccc(Cl)c1)n2C`, the survival is 76%.

As for `COc1ccc(-c2nnc(SCC(=O)Nc3ccc(C)c(Cl)c3)nc2-c2ccc(OC)c(OC)c2)cc1OC`, the survival is 135%.

Take `O=C(NCCCN1CCOCC1)c1ccc2c(c1)N(Cc1ccccc1)C(=O)c1ccccc1S2`: the survival is 98%.

In the case of `CCCCNC(=O)C1CCN(Cc2cccc(OC)c2O)CC1`, the survival is 78%.

On to `Cc1ccc(CNc2ccc(-c3nc(-c4cccnc4)no3)cc2[N+](=O)[O-])cc1`, for which the survival was 75%.

Consider `CCc1ccc(CN(Cc2ccco2)c2cnc(S(C)(=O)=O)nc2C(=O)Nc2c(C)cccc2C)cc1`, for which the survival is 36% (active).

Consider `OC(c1ccccc1)c1nc2ccccc2n1Cc1c(F)cccc1Cl` (stereo not given), for which the survival is 74%.

Turning to `CCOc1ccc(NC(=O)c2oc3ccccc3c2NC(=O)c2ccc(OC)cc2OC)cc1`, the survival was 51%.

Turning to `CC(=O)c1ccc(-n2c(CCC(=O)O)ccc2-c2cccs2)cc1`, the survival was 65%.

With `O=C(CSc1c2c(nc3ccc(Cl)cc13)CCCC2)N1CCCCC1`, the survival was 22% (active).

Regarding `O=C(/C(=N/O)n1cncn1)c1ccc(Cl)cc1Cl`, the survival is 72%.

On to `O=C(Nc1ccc(F)cc1F)C1CCN(c2ncccn2)CC1`, for which the survival is 58%.

For the molecule `Cc1ccc(NC(=O)Cn2c(=O)n(Cc3nc(-c4ccccc4)no3)c(=O)c3cc4c(cc32)OCO4)c(C)c1`, the survival was 62%.

In the case of `COc1ccc(CNC(=O)C(CC(C)C)NS(=O)(=O)c2ccc3c(c2)CCN3C(C)=O)cc1` (stereo not given), the survival is 92%.

In the case of `CC(CNC(=O)CCCn1c(=O)c2cccn2c2cccnc21)c1ccccc1` (stereo not given), the survival is 95%.

Source of the values: PubChem BioAssay AID463173 (ICCB-Longwood Screening Facility, Harvard Medical School, 2010).
